From PubChem BioAssay (EPA / NIEHS) come the findings set out here.

Inconclusive results are not listed. Calls of active or inactive are those of the source. The calls were made as follows, unless noted: active = hit-call score of the fitted dose curve at least 0.9, where 1 is the maximum; inconclusive = response in the unintended direction; inactive = score below 0.9.

Assay [1] is described as follows: ATG_EGR_CIS: Attagene CIS-FACTORIAL HepG2 Assay for human Early Growth Response 1 (EGR1) (AID 2282938; active = hit-call score of the fitted dose curve at least 0.9, where 1 is the maximum; inactive = score below 0.9). Particulars: HepG2 Attagene CIS-FACTORIAL EGR reporter mRNA; actives raise or lower the signal. An outline of the steps:
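Cell-based multiplex transcription assay: HepG2 carrying transfected cis-element reporter units, 24 h chemical treatment. Fluorescence from capillary electrophoresis of RT-PCR products gives mRNA levels; fitting is bidirectional relative to DMSO.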

Assay [2] in a line: ATG_GRE_CIS: Attagene CIS-FACTORIAL HepG2 Assay for human Glucocorticoid Response Elements (GRE) (AID 2282947; active = hit-call score of the fitted dose curve at least 0.9, where 1 is the maximum; inactive = score below 0.9). As to conditions: HepG2 GRE cis-reporter, Attagene multiplex mRNA; actives raise or lower the signal. The essentials:
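Assay uses human hepatoma HepG2 cells transfected with cis-promoter reporter units, exposed 24 h. mRNA from reporters detected by RT-PCR plus capillary electrophoresis; DMSO serves as negative control and baseline.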

Assay [3] is described as follows: ATG_M_06_CIS: Attagene CIS-FACTORIAL HepG2 Assay for M06 Transcription Factor (Internal Marker) (AID 2282950; active = hit-call score of the fitted dose curve at least 0.9, where 1 is the maximum; inactive = score below 0.9). Particulars: HepG2 Attagene CIS-FACTORIAL M06 internal marker reporter; actives raise or lower the signal. The essentials:
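One of many multiplexed endpoints: HepG2 reporter mRNA after 24 h dosing, detected by RT-PCR and capillary electrophoresis fluorescence; gain or loss of signal analysed against DMSO.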

Assay [4] in a line: ATG_PPRE_CIS: Attagene CIS-FACTORIAL HepG2 Assay for human Peroxisome Proliferator-activated Response Element (PPRE) (AID 2282958; active = hit-call score of the fitted dose curve at least 0.9, where 1 is the maximum; inactive = score below 0.9). As to conditions: HepG2 PPRE cis-element reporter, Attagene transcription factor profiling; actives raise or lower the signal. The essentials: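 Multiplexed reporter transcription units under cis-regulatory promoters were transfected into HepG2 cells to capture endogenous factor activity. A 24 h incubation preceded RNA isolation and fluorescent RT-PCR fragment analysis.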

Assay [5] is described as follows: ATG_RORE_CIS: Attagene CIS-FACTORIAL HepG2 Assay for human RAR-related Orphan Receptor Element (RORE) (AID 2282959; active = hit-call score of the fitted dose curve at least 0.9, where 1 is the maximum; inactive = score below 0.9). Particulars: HepG2 Attagene cis-factorial RORE reporter, mRNA; actives raise or lower the signal. An outline of the steps:
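Fluorescence intensity of reporter-specific cDNA fragments, separated by capillary electrophoresis, gives the signal. Source: HepG2 liver cells transiently transfected with cis-element reporters and exposed 24 h; DMSO-normalized bidirectional fit.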

A short description of assay [6]: ATG_TGFb_CIS: Attagene CIS-FACTORIAL HepG2 Assay for human Transforming Growth Factor (TGF) (AID 2282967; active = hit-call score of the fitted dose curve at least 0.9, where 1 is the maximum; inactive = score below 0.9). As to conditions: HepG2 Attagene CIS TGFb reporter, mRNA transcription; actives raise or lower the signal. The essentials: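 After a 24-hour incubation with compound, transfected HepG2 cells were lysed for RNA; reporter cDNA was amplified, fluorescently end-labeled and separated by CE. DMSO served as baseline for bidirectional fits.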

Assay [7] is described as follows: ATG_M_06_TRANS: Attagene TRANS-FACTORIAL HepG2 Assay for M06 Transcription Factor (Internal Marker) (AID 2282983). As to conditions: HepG2 Attagene TRANS M06 internal marker reporter. An outline of the steps:
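HepG2 cells transiently transfected with multiplexed GAL4-UAS reporter transcription units; after 24 h compound exposure, reporter mRNA measured by RT-PCR, FAM-labelled primer extension, HpaI digestion and capillary electrophoresis. Gain-of-signal fitted versus DMSO baseline; background control readout.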

The nature of assay [8]: ATG_NFI_CIS: Attagene CIS-FACTORIAL HepG2 Assay for human Nuclear Factor I (NFI) (AID 2282989; active = hit-call score of the fitted dose curve at least 0.9, where 1 is the maximum; inactive = score below 0.9). As to conditions: HepG2 cis-regulatory reporter, NFI response element transcription; actives raise or lower the signal. An outline of the steps:
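Reporter transcription driven by endogenous transcription factors in HepG2 cells; 24 h treatment. Quantitation by labelled RT-PCR fragments on capillary electrophoresis, gain- or loss-of-signal relative to DMSO.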

Assay [9] addresses Nuclear receptor subfamily 1 group I member 2 (Homo sapiens) (UniProt O75469). As to the kind of experiment: ATG_PXR_TRANS: Attagene TRANS-FACTORIAL HepG2 Assay for human Pregnane X Receptor (PXR) (AID 2283008). An outline of the steps:
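Measures mRNA induction of a GAL4-UAS-driven reporter in human HepG2 cells transiently expressing PXR fused to Gal4, following 24 h treatment. DMSO served as negative control and baseline.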

Assay [10] addresses human Retinoid X Receptor beta (RXRb), RXRB (gene 6257) (UniProt P28702). As to the kind of experiment: ATG_RXRb_TRANS: Attagene TRANS-FACTORIAL HepG2 Assay for human Retinoid X Receptor beta (RXRb) (AID 2283013). The essentials: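 HepG2 cells transiently transfected with multiplexed reporter units driven by GAL4-UAS and exogenous chimeric NR-Gal4 proteins; treated 24 h. Reporter mRNA measured by RT-PCR, 6-FAM labelling and capillary electrophoresis; gain-of-signal fitted versus DMSO baseline.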

For assay [11], the target named is Cellular tumor antigen p53 (Homo sapiens) (UniProt P04637). Nature of the assay: TOX21_p53_BLA_p3_ratio: Tox21 HCT-116 p53 Agonism Beta-lactamase Assay, Ratio, Phase 3 (AID 2283596). An outline of the steps: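 HCT116 p53-bla cells (4000/well) given compound in DMSO (217-fold dilution) after 5 h, incubated 16 h at 37C. CCF4-AM substrate 2 h at room temperature; 460/530 nm emission ratio, gain fitted against DMSO.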
Sequence of Cellular tumor antigen p53 (Homo sapiens) (P04637 whole entry, looked up): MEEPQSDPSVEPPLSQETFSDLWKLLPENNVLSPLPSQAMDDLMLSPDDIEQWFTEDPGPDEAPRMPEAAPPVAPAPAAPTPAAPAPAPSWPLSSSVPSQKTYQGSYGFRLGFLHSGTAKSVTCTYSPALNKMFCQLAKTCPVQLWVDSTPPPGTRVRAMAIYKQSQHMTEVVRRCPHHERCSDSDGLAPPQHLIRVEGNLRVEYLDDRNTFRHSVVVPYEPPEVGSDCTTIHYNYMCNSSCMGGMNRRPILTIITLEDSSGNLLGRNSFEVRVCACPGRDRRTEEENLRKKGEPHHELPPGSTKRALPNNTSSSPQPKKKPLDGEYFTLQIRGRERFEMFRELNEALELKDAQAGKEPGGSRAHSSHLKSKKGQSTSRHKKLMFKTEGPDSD

Assay [12] shares this target. Nature of the assay: TOX21_p53_BLA_p5_ratio: Tox21 HCT-116 p53 Agonism Beta-lactamase Assay, Ratio, Phase 5 (AID 2283599). The essentials: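 Beta-lactamase reporter ratio (blue 460 nm over green 530 nm, 405 nm excitation) after 2 h CCF4-AM loading, in HCT-116 cells exposed 16 h at 37 C to compounds pinned at 217-fold dilution. Increases relative to DMSO baseline scored.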

For assay [13] the target is unchanged. As to the kind of experiment: TOX21_p53_BLA_p4_ratio: Tox21 HCT-116 p53 Agonism Beta-lactamase Assay, Ratio, Phase 4 (AID 2283601). An outline of the steps:
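Signal is the blue/green (460nm/530nm) ratio of cleaved versus uncleaved CCF4-AM substrate, read after 2 h substrate loading. Cells were HCT116 carrying the p53-responsive beta-lactamase reporter, dosed 16 h at 37C, 5% CO2; CellTiter-Glo measured in parallel.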

Assay [14] in a line: ATG_M_61_CIS: Attagene CIS-FACTORIAL HepG2 Assay for M61 Transcription Factor (Internal Marker) (AID 2282937; active = hit-call score of the fitted dose curve at least 0.9, where 1 is the maximum; inactive = score below 0.9). Particulars: HepG2 Attagene CIS-FACTORIAL M61 internal marker reporter; actives raise or lower the signal. An outline of the steps: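 Fluorescence from labelled cDNA fragments, separated by capillary electrophoresis, quantifies reporter induction. HepG2 cells bearing transiently transfected cis-promoter MRTUs were incubated with test chemical for 24 h; DMSO defined baseline for gain/loss fitting.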

The nature of assay [15]: ATG_M_19_TRANS: Attagene TRANS-FACTORIAL HepG2 Assay for M19 Transcription Factor (Internal Marker) (AID 2282974). Particulars: HepG2 Attagene TRANS-FACTORIAL M19 internal marker reporter. An outline of the steps: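 Measured here: internal-marker reporter transcript from HepG2 cells transfected with MRTUs, harvested at 24 h. cDNA PCR products were 6-FAM labelled by primer extension, cut with HpaI for 2 h at 37 C, and resolved by CE.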

Assay [16] has as its target Nuclear respiratory factor 1 (Homo sapiens) (UniProt Q16656). Nature of the assay: ATG_NRF1_CIS: Attagene CIS-FACTORIAL HepG2 Assay for human Nuclear Respiratory Factor 1 (NRF1) Orphan Gene (AID 2282987; active = hit-call score of the fitted dose curve at least 0.9, where 1 is the maximum; inactive = score below 0.9). Particulars: HepG2 NRF1 cis-element reporter, Attagene multiplex; actives raise or lower the signal. The essentials: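 Transcriptional reporter readout, one component of a 52-endpoint multiplexed HepG2 panel. Exposure 24 h; mRNA detected via RT-PCR and fluorescent capillary electrophoresis; fitting in both directions against DMSO.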

Assay [17] deals with Retinoic acid receptor RXR-alpha (Homo sapiens) (UniProt P19793). Nature of the assay: ATG_RXRa_TRANS: Attagene TRANS-FACTORIAL HepG2 Assay for human Retinoid X Receptor alpha (RXRa) (AID 2283012). The essentials: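 HepG2 cells transiently transfected with multiplexed GAL4-UAS reporter units and chimeric NR-GAL4 fusions, dosed 24 h. Reporter mRNA measured by RT-PCR, FAM labelling, HpaI digestion and capillary electrophoresis; gain-of-signal fitted relative to DMSO baseline.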
Sequence of Retinoic acid receptor RXR-alpha (Homo sapiens) (P19793 whole entry, looked up, the tested form may be a part): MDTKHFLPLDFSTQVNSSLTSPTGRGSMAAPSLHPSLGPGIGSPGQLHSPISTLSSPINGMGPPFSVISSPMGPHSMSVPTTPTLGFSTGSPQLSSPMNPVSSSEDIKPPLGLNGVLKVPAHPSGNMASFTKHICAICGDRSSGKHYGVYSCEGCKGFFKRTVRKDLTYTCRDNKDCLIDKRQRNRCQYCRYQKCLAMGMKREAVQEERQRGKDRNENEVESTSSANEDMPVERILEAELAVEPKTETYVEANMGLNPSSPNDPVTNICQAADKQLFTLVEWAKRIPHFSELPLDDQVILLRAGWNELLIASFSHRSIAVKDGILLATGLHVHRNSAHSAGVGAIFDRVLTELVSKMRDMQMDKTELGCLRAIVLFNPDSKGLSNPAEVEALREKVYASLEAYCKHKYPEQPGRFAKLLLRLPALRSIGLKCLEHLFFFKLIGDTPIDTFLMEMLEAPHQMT

Assay [18] in a line: TOX21_p53_BLA_p5_viability: Viability Assessment in the Tox21 HCT-116 p53 Agonism Beta-lactamase Assay, Phase 5 (AID 2283600). The essentials: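 Cells were plated at 4000/well, rested 5 h at 37C, then given compounds in DMSO (217-fold dilution) for 16 h at 37C, 5% CO2. Following the CCF4-AM beta-lactamase read, CellTiter-Glo was added and luminescence was read after 30 min at room temperature.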

For assay [19], the target named is Hepatocyte nuclear factor 4-alpha (Homo sapiens) (UniProt P41235). Nature of the assay: ATG_HNF4a_TRANS: Attagene TRANS-FACTORIAL HepG2 Assay for human Hepatocyte Nuclear Factor 4 alpha (HNF4a) (AID 2282982). Particulars: HepG2 HNF4a transactivation reporter, mRNA readout. The essentials: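 Transfected HepG2 reporter cells are dosed for 24 h; reporter RNA is reverse-transcribed, amplified, fluorescently labelled and HpaI-digested before CE sizing. Positive-direction fit against DMSO.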
Sequence of Hepatocyte nuclear factor 4-alpha (Homo sapiens) (P41235 whole entry, looked up): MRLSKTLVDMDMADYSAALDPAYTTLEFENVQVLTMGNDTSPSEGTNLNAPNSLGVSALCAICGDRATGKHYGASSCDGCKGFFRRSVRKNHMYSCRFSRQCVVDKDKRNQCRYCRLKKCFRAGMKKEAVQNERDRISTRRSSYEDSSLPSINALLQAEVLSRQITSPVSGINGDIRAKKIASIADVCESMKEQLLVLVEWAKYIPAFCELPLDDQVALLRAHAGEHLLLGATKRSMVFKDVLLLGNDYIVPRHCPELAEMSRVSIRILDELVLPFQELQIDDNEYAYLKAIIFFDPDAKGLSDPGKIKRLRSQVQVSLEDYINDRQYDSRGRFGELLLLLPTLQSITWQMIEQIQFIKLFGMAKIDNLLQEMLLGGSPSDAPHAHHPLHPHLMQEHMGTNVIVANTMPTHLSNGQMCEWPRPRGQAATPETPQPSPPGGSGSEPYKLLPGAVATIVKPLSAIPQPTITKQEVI

The target of assay [20] is Cellular tumor antigen p53 (Homo sapiens) (UniProt P04637). As to the kind of experiment: TOX21_p53_BLA_p2_ratio: Tox21 HCT-116 p53 Agonism Beta-lactamase Assay, Ratio, Phase 2 (AID 2283592). An outline of the steps: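 HCT116 cells carrying a p53-responsive beta-lactamase reporter were plated, incubated 5 h at 37C, then dosed with compounds in DMSO (217-fold dilution) for 16 h. CCF4-AM substrate was added for 2 h at room temperature; the 460/530 nm emission ratio gave gain-of-signal activity relative to DMSO.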

Sequence of human Retinoid X Receptor beta (RXRb), RXRB (gene 6257) (P28702 whole entry, looked up, the tested form may be a part): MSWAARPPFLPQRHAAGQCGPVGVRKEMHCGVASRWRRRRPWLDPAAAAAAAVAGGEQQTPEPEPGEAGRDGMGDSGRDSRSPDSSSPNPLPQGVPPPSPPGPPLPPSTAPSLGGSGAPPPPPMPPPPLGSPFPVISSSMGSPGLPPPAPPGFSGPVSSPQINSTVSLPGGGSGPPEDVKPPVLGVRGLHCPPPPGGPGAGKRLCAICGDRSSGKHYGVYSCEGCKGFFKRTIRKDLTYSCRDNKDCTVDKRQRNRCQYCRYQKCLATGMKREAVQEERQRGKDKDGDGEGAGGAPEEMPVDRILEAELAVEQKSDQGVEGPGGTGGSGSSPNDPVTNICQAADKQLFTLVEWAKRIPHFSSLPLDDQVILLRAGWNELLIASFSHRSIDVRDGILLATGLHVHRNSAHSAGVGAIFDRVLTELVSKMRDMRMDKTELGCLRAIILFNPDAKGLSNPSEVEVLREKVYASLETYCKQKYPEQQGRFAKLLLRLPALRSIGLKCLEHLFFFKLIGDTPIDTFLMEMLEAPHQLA
Sequence of Nuclear receptor subfamily 1 group I member 2 (Homo sapiens) (O75469 whole entry, looked up, the tested form may be a part): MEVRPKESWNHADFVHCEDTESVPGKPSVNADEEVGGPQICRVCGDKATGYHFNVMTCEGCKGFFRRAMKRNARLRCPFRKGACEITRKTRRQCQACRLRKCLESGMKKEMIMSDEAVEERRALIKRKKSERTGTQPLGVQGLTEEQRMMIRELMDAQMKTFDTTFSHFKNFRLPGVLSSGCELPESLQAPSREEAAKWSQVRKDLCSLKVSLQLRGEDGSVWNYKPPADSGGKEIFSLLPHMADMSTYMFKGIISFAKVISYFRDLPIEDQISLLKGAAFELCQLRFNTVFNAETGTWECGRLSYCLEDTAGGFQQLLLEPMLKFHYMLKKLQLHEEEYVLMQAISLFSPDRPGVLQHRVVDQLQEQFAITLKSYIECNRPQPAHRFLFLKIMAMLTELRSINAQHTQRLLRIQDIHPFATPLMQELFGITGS
Sequence of Nuclear respiratory factor 1 (Homo sapiens) (Q16656 whole entry, looked up): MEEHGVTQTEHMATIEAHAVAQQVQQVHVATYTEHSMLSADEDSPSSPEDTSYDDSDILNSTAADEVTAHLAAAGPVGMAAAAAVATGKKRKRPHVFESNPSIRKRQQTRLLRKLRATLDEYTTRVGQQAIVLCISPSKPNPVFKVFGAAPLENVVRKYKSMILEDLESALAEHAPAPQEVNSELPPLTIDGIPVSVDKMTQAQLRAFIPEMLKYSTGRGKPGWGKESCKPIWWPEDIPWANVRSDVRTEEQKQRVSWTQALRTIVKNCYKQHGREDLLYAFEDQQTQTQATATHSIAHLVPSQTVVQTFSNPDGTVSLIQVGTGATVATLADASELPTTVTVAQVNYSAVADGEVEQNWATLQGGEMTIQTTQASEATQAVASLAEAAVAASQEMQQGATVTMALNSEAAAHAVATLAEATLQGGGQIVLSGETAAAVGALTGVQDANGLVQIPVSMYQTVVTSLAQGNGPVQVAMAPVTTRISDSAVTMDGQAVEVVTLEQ

Regarding `CC(C)COP(=O)(OCC(C)C)OCC(C)C`, the compound was classed as inactive in [1], in [2], in [3], in [5], in assay [6] and in assay [7]. In addition, the result in assay [8], in [10], in [11], in assay [12] and in [13] was inactive. Further, the values for the AC50 in assay [4] and in assay [9] were 128 µM (active) and 1.52 µM (active), respectively.

Turning to `C=CC(=O)OCC(CC)CCCC` (configuration not stated), the call in assay [14], in [2], in [3], in [4], in assay [5] and in assay [6] was inactive. Besides, the call in assay [15], in assay [16], in assay [8], in assay [9], in assay [17] and in assay [10] was inactive. The result in assay [11], in [12], in [18] and in assay [13] was inactive.

For the compound `CN(C)C(=O)C(c1ccccc1)c1ccccc1`, the call in [3], in assay [4], in assay [5], in assay [6], in [15] and in [19] was inactive. Besides, the result in assay [16], in [8], in [17], in assay [10], in assay [20] and in assay [11] was inactive. In addition, the result in assay [12] and in assay [18] was inactive. In addition, the AC50 (commonly the concentration giving half of the maximal activity seen) in assay [9] is 4.18 µM (active).

For the compound `Nc1ccc(Cl)c(Cl)c1`, the compound was called inactive in assay [14], in [1], in assay [3], in assay [4], in [5] and in assay [6]. Further, the compound was classed as inactive in [7], in assay [16], in [8], in assay [9], in assay [17] and in assay [10]. Besides, the outcome in assay [20], in assay [11], in [12] and in assay [13] was inactive.

On to `O=C(O)c1cc[c]([Hg][Cl])cc1`, for which the call in [1], in assay [2], in assay [3], in assay [4], in [5] and in [19] was inactive. The outcome in [7], in assay [16], in assay [17], in [20], in assay [11] and in assay [12] was inactive. In addition, the outcome in assay [13] was inactive. The AC50 in assay [8] is 11.1 µM (active); in assay [10] it was 53.8 µM (active).

Turning to `C=COCCCl`, the compound was classed as inactive in assay [14], in assay [1], in assay [2], in [4], in assay [5] and in assay [6]. The call in [15], in assay [7], in assay [16], in assay [8], in assay [17] and in assay [10] was inactive.

`O=CNC(N1CCN(C(NC=O)C(Cl)(Cl)Cl)CC1)C(Cl)(Cl)Cl` (configuration not stated): the outcome in assay [14], in assay [2], in assay [4], in [19], in [7] and in assay [8] was inactive. The compound was classed as inactive in [17], in [20], in assay [11], in [12] and in assay [18]. For the same compound, the AC50 in assay [9] was 6.57 µM (active).

Turning to `O=c1c2ccccc2c(=O)c2c1cc(Cl)c1[nH]c3c([nH]c12)c(Cl)cc1c(=O)c2ccccc2c(=O)c13`, the compound was classed as inactive in assay [14], in assay [1], in assay [2], in [3], in assay [4] and in assay [5]. Also, the result in [6], in assay [19], in assay [7], in assay [16], in assay [17] and in assay [20] was inactive. Also, the outcome in assay [12], in assay [18] and in assay [13] was inactive. Moreover, the values for the concentration at half-maximal activity (AC50) in assay [9] and in assay [10] were 10.1 µM (active) and 138 µM (active), respectively.

Take `Cc1ccc(OP(=O)(Oc2ccc(C)cc2)Oc2ccc(C)cc2)cc1` (tested in a mixture with another compound): the compound was classed as inactive in assay [14], in assay [1], in assay [2], in [3], in [4] and in assay [6]. For the same compound, the compound was classed as inactive in assay [15], in assay [7], in assay [16], in assay [8], in assay [17] and in [20]. In addition, the outcome in assay [12], in [18] and in [13] was inactive. Moreover, the half-maximal activity concentration (AC50) in assay [9] was 0.596 µM (active).
